Among the data in PubChem BioAssay (NCATS) are Potency, outcome and activity change, negative = inhibition values, retold here.

In test [1] the target is Rap guanine nucleotide exchange factor 3 (Homo sapiens) (UniProt O95398). The test can be described thus: Confirmatory qHTS for antagonist of cAMP-regulated guanine nucleotide exchange factor 3 (EPAC1) (AID 1645880). Further: nearly all actives have a fitted effect of over 55% in size. Further: potency means the concentration at half of the fitted maximal effect.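 On activity, negative = inhibition: plate controls were DMSO only for no effect and full effect of the ATA control for full effect.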 Conditions: EPAC1 Rap1B-BODIPY-GDP exchange, fluorescence; activity, negative = inhibition: at 115 µM (top of the series). The procedure, abridged: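 Nucleotide exchange uses 100 nM EPAC1, 250 nM RAP1B-BODIPY-GDP and 50 uM GDP, with compounds in a concentration-titration series. After 5 min at room temperature, fluorescence (480 nm ex/540 nm em) is read every 5 min for 30 min. Data are normalized to control ATA and DMSO.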
(In general: In qHTS, concentration-response curves come from the screen itself.)

Test [2] shares this target. Kind of test: Confirmatory qHTS for agonist of cAMP-regulated guanine nucleotide exchange factor 3 (EPAC1) (AID 1645881). Further: nearly all actives have a fitted effect of over 75% in size. Further: potency means the concentration at half of the fitted maximal effect.
Test [3] deals with Rap guanine nucleotide exchange factor 4 (Homo sapiens) (UniProt Q8WZA2). The test can be described thus: Confirmatory qHTS for antagonist of cAMP-regulated guanine nucleotide exchange factor 4 (EPAC2) (AID 1645885). Further: nearly all actives have a fitted effect of over 25% in size. Further: potency means the concentration at half of the fitted maximal effect. On activity change, negative = inhibition: on the % scale 0 is the no-effect control and ±100 the full control effect.
Test [4] concerns the target Rap guanine nucleotide exchange factor 3 (Homo sapiens) (UniProt O95398). Kind of test: Counterscreen qHTS for antagonist of cAMP-regulated guanine nucleotide exchange factor 3 (EPAC1) (AID 1645888).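 Further: fluorescence loss as bound BODIPY-GDP is released from Rap1B; % of control where 0% means no effect.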 Put shortly: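 Rap1B–BODIPY-GDP (250 nM) with 50 uM GDP; compounds pin-transferred to 9.74 nM–152 uM final (activator) or from 7.32 nM upwards (inhibitor). Fluorescence Ex/Em 480/540 nm read at 5 and 30 min, then after adding cAMP or buffer, at room temperature.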
In general terms: Counterscreens check selectivity or assay interference.

Molecules are shown by their SMILES. Inconclusive results are not listed. Unmarked numbers belong to inactive results. Active and inactive are the calls of the source. The call rests on the fitted dose curve; in most records, active means well fitted curve in the direction sought with a large enough effect; inconclusive means small, poorly fitted or top-dose-only effect, or another doubt; inactive means no such curve, though single readings can be large; an effect the other way counts as inactive or inconclusive.

Rap guanine nucleotide exchange factor 4 (Homo sapiens), sequence (Q8WZA2 whole entry, looked up): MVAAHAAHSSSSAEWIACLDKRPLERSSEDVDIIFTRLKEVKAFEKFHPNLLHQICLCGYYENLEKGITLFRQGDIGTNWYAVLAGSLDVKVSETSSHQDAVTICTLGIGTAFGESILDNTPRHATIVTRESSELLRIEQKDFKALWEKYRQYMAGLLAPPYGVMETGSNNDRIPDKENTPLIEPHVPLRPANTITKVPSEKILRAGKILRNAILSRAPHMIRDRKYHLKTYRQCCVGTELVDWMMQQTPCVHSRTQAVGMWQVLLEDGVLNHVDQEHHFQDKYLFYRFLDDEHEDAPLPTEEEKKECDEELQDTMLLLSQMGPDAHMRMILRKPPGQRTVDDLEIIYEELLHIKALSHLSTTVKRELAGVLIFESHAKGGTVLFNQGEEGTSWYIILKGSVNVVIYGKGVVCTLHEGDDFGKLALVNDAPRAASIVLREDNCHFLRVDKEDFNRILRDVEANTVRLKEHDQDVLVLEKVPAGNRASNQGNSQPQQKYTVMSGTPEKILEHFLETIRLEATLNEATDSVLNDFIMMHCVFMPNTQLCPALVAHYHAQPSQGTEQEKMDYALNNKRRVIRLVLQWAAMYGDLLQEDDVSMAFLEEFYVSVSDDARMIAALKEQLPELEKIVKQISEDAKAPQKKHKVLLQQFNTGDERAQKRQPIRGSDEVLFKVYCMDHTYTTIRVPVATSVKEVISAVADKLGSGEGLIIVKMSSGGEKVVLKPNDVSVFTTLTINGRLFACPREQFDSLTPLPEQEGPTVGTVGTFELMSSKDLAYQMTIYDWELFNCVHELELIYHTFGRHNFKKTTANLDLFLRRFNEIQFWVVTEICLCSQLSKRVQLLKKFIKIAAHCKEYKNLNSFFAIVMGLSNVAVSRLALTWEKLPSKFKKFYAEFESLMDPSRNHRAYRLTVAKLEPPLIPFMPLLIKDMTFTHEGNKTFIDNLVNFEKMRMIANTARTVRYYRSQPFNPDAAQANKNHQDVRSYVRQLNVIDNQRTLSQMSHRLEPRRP
Rap guanine nucleotide exchange factor 3 (Homo sapiens), sequence (O95398 whole entry, looked up): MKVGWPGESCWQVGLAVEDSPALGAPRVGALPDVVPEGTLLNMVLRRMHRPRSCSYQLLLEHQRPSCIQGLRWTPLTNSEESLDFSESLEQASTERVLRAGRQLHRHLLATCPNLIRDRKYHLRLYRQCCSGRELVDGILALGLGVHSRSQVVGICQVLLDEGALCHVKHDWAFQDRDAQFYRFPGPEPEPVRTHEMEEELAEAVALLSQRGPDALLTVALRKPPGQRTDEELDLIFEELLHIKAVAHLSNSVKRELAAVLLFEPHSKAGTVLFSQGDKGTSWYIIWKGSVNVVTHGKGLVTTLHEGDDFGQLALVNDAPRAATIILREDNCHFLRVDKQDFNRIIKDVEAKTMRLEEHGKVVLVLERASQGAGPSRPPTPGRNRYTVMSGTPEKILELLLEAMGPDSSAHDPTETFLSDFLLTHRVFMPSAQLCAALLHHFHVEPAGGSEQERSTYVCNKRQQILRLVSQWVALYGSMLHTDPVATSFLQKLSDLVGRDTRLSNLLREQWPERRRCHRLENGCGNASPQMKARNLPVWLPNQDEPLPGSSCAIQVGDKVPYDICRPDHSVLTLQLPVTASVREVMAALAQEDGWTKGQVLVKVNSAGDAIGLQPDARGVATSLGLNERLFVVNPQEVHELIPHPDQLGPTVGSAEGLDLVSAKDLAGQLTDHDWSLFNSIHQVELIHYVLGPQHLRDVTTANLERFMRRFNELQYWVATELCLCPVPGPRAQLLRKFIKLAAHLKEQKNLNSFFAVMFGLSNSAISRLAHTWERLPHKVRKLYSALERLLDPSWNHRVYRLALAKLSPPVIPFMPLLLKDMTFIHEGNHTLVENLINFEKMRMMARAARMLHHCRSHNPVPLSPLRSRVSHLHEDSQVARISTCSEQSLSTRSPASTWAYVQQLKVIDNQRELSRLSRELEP

Regarding `COc1cc(/C=N/NC(=O)c2cc(O)cc(O)c2)ccc1OC(=O)c1ccccc1`, the Potency is 33.8 µM (active) in test [1] and 3.38 µM (active) in test [3]. The Potency entry in test [2] and in test [4] was “inactive” each time.
Take `Cc1cc(Br)cc(C=Nc2ccc(N3CCOCC3)cc2)c1O`: the Potency result in test [1], in test [2], in test [3] and in test [4] was “inactive” each time.
Consider `CCn1c2ccccc2c2cc(NC(=O)c3ccc(=O)oc3)ccc21`, for which the Potency result in test [1] and in test [4] was “inactive” in each case. Further, the Potency in test [2] was 112 µM (active). Also, the outcome in test [3] is “inactive [at 12.7 µM]”.
Consider `CCCCCCOC(=O)C(C#N)c1nc2ccccc2nc1N1CCCCC1` (centres undefined), for which the Potency entry in test [1], in test [2], in test [3] and in test [4] was “inactive” each time.
Take `O=C1CCC(C(=O)Nc2ccccc2N2CCCC2)=NN1`: the Potency result in test [1], in test [2], in test [3] and in test [4] was “inactive” in each case.
As for `O=C(N/N=C\c1c(O)ccc2ccccc12)c1ccc(S(=O)(=O)N2CCCCC2)cc1`, the Potency entry in test [1] and in test [3] was “inactive” in each case. Moreover, in test [2], the Potency was 44.7 µM (active). Moreover, the activity change, negative = inhibition in test [4] was -15.1% [at 30.8 µM].
In the case of `COc1ccc(-n2c(O)c(/C=N/NS(=O)(=O)c3cc(C)ccc3C)c3ccccc3c2=O)cc1OC`, the Potency result in test [1], in test [2] and in test [4] was “inactive” each time. In addition, the Potency in test [3] is 33.8 µM (active).
As to `O=C(Nc1ccccc1N1CCCCC1)C1=COCCO1`, the Potency entry in test [1], in test [2], in test [3] and in test [4] was “inactive” throughout.
`OC(c1ccc2ccccc2n1)c1c(Cl)cccc1Cl` (centres undefined): the Potency entry in test [1], in test [2], in test [3] and in test [4] was “inactive” in each case.
With `CC(=O)c1cccc(NC(=O)Cn2cc(C(=O)c3cccc(Cl)c3)c(=O)c3ccc(C)nc32)c1`, the Potency result in test [1], in test [2] and in test [4] was “inactive” throughout. For the same compound, the outcome in test [3] was “inactive [at 12.7 µM]”.
Regarding `Cc1cc(C)cc(NC(=O)c2sc3nc(-c4cc5ccccc5oc4=O)[nH]c(=O)c3c2C)c1`, the Potency result in test [1], in test [2], in test [3] and in test [4] was “inactive” throughout.
